# Screening results deposited in PubChem by Broad Institute.
# dFosB act-1: mouse delta FosB homodimer activation; P13346; AID 493131; activation, % at 25 µM; 0.99% of 340,000 active; purified delta FosB, TAMRA-CDK5 oligo fluorescence polarization; percent of positive-control signal above neutral wells;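 active = mean activation above about 17%, with every replicate also reaching it, limit read from the data, passing the limit was not always enough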
# Target sequence (P13346 whole entry, looked up): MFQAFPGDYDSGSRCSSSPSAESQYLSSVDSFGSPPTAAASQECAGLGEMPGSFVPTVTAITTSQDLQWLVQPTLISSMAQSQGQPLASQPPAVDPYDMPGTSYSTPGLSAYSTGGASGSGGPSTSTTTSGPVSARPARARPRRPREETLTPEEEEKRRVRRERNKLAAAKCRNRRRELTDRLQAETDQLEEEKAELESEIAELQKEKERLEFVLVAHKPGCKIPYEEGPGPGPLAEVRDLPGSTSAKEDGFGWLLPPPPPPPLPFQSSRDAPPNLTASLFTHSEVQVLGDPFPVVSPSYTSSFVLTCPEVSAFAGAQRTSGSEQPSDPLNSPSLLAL
# PglD DTNB: PglD (C. jejuni) enzyme inhibition; AID 602405; purified PglD enzyme, DTNB colorimetric CoA detection; inhibition, % at 12.5 µM; 0.098% of 360,000 active; in the data active = inhibition above about 16%, passing the limit was not always enough
# FGF22 binding: FGF22 (human) thermal shift binding; activity (Tm shift, normalised), % at 9.99 µM; Q9HCT0; 1.5% of 340,000 active; recombinant FGF22 thermal shift, SYPRO orange fluorescence; percent of sucrose octasulfate shift, DMSO zero;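 active = mean Tm shift, scaled 0 neutral to 100 positive control, at about 1.3% or above, every replicate too, limit read from the data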
# Target sequence (Q9HCT0 whole entry, looked up): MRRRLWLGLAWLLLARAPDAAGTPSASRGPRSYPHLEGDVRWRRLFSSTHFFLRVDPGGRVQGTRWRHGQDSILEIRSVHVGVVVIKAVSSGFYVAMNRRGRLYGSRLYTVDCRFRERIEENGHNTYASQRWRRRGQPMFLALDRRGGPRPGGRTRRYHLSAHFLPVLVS
# SIRT5 inh: inhibitors of human sirtuin-5 desuccinylase | 1.1% of 330,000 active | Purified SirT5, succinyl-peptide AMC, trypsin-coupled fluorescence | inhibition, % at 15 µM; in the data active = inhibition above about 15%
# CDK5 p35 inh: blocks human CDK5/p35 kinase activity; Recombinant CDK5/p35, ADP-Glo luminescence, 60 min; inhibition, % at 10 µM; 0.01% of 330,000 active; AID 488839;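 active = highest replicate inhibition of at least 50% and at least 75% of replicates reaching 50%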
# PvdQ acylase: P. aeruginosa PvdQ acylase inhibition. purified PvdQ acylase, fluorescence plate reader. inhibition, % at 10 µM. AID 488965. 0.063% of 340,000 active; in the data active = inhibition above about 30%, passing the limit was not always enough
# dFosB act-2: activators of mouse delta FosB homodimer DNA binding; activation, % at 24.9 µM; shares compounds with dFosB act-1; 2,400 tested, under 10 active; purified delta FosB, TAMRA-CDK5 oligo fluorescence polarization; normalised: neutral wells 0, positive control 100;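 active = highest replicate activation at or above 34% and every replicate reaching that threshold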;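 also: higher polarization means more probe DNA bound by delta FosB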
# Numbers stand for hits; n = inactive; x = no result given. Rows were chosen to be rich in hits. Some 2.8% of all compounds tested hit in one or more screens of this group.
SMILES,dFosB act-1,PglD DTNB,FGF22 binding,SIRT5 inh,CDK5 p35 inh,PvdQ acylase,dFosB act-2
COc1ccc(NC(=O)c2ccc(NC(=O)CCS(=O)(=O)c3cccs3)cc2)cc1,30,n,n,n,n,n,n
O=C(N/N=C1\CC2CC=CC12)c1ccccc1Cl (configuration not stated),n,n,n,n,n,n,x
O=C(CSc1nnnn1-c1ccc(Cl)cc1)NC(=O)Nc1ccc2c(c1)OCCO2,21.2,n,x,x,n,n,n
O=C(CCCCC(=O)NN=Cc1ccc(Cl)cc1)NN=Cc1ccc(Cl)cc1,25,x,n,n,n,n,n
Cc1c(NC(=O)Cc2ccccc2)cccc1C(=O)NN1C(=O)c2ccccc2C1=O,23.1,n,n,n,n,n,n
Nc1ccc(-c2nc3ccc(N)cc3[nH]2)cc1,n,x,n,n,n,n,x
O=C(NCC[C@@H]1CC[C@@H](NC(=O)c2ccc3c(c2)OCO3)[C@H](CO)O1)Nc1cc(F)ccc1F,x,n,n,n,x,x,x
COc1ccc(/C=N/NC(=O)c2ccccc2NC(=O)c2ccco2)c(OC)c1,84,x,n,n,n,n,n
C[C@H]1CN([C@@H](C)CO)C(=O)c2cccc(NS(=O)(=O)c3ccc(F)cc3)c2O[C@H]1CN(C)CC1CC1,x,n,n,n,x,x,x
COc1ccc2c3c(n(C)c2c1)[C@@H](CO)N(Cc1ccncc1)CC31CN(C(=O)NC(C)C)C1,x,x,n,x,x,x,x
Cn1nc(-c2ccc(C(=O)Nc3ccc(F)cc3)cc2)c2ccccc2c1=O,51,x,x,x,n,n,n
O=C(Cn1c2ccccc2c(=O)c2ccccc21)Nc1cccc(F)c1,37.3,x,n,n,n,n,n
NC(=O)CC(NC(=O)Cc1ccc(Br)cc1)c1ccc(NCc2ccc(F)c(F)c2)c([N+](=O)[O-])c1 (configuration not stated),52,n,x,x,n,n,n
CCOC(=O)/C=C1\SCC(=O)N1CC(=O)NCCc1ccc(F)cc1,n,n,n,n,n,n,x
CCN(CC)CCNC(=S)Nc1ccc2nc(N3CCN(C)CC3)cc(C)c2c1,24,n,n,n,n,n,n
COc1ccc2cc(C(=O)Nc3ccc(F)cc3)sc(=O)c2c1OC,34,n,x,x,n,n,n
COc1cccc(NC(=O)N(C)C[C@@H]2Oc3ncc(C#Cc4ccc(F)cc4)cc3C(=O)N([C@H](C)CO)C[C@H]2C)c1,x,n,n,n,x,x,x
O=C(CSc1ccc(-c2ccc3c(c2)OCO3)nn1)Nc1nccs1,36,x,n,n,n,n,n
CCN1C(=O)[C@H]2[C@@H](c3ccc(-c4cccc(Cl)c4)cc3)N[C@@](CC(C)C)(C(=O)OC)[C@H]2C1=O,n,n,n,x,n,n,x
CN(CC(=O)Nc1c(Cl)cccc1Cl)C(=O)CNC(=O)c1sc2ccccc2c1Cl,35,n,n,n,n,n,n
C=CCc1cc(/C=C2/NC(=S)NC2=O)cc(OC)c1O,n,x,x,x,n,n,x
CN(C)CC(=O)N[C@@H]1CC[C@H](CCNC(=O)C2CCCC2)O[C@H]1CO,x,n,n,n,x,x,x
C[C@@H]1CN([C@@H](C)CO)C(=O)c2cc(NC(=O)Nc3cccc4ccccc34)ccc2O[C@@H](C)CCCCO[C@@H]1CN(C)S(=O)(=O)c1ccc(F)cc1,x,n,n,n,x,x,x
Cc1cc(Nc2ccc3c(c2)OCCO3)c2cccc(C)c2n1,30.6,n,x,x,n,n,n
CCOc1ccc(-c2nnn(CC(=O)NCc3ccc(F)cc3)n2)cc1OCC,41.2,n,n,n,n,n,n
SMILES,dFosB act-1,PglD DTNB,FGF22 binding,SIRT5 inh,CDK5 p35 inh,PvdQ acylase,dFosB act-2
CSc1ccccc1NC(=O)Cn1nnc(-c2ccc(S(C)(=O)=O)cc2)n1,30,x,n,n,n,n,n
N#Cc1ccc(C23CC4(C2)[C@H](CN(CC2CCCCC2)[C@@H]4c2ccccc2)C3c2ccc(Cl)nc2)cc1 (some centres not stated),24.8,n,n,x,n,n,n
O=C(Nc1ccnn1C1CCN(C2CCC2)CC1)c1ccccc1Cl,n,n,n,n,n,n,x
COc1ccc(/C=C/C(=O)NC(=S)Nc2ccccc2C(=O)NC2CCCCC2)cc1,44.5,x,n,n,n,n,n
O=C(Cn1nc(-c2ccccc2)ccc1=O)NCC1COCCO1 (configuration not stated),n,n,x,x,n,n,x
COc1ccccc1-c1nnc(NC(=O)c2ccc3c(c2)OCO3)s1,59,x,n,n,n,n,n
Cc1cc(C)n(CC(=O)NNC(=O)CCCOc2ccc(Cl)c(C)c2)n1,21,n,n,n,n,n,n
COc1ccc(NC(=O)COC(=O)c2ccc(-n3cnnn3)cc2)cc1Cl,35,n,n,n,n,n,n
Cc1nc2c(sc(=S)n2Cc2ccco2)c(=O)n1CC(=O)Nc1cc(F)ccc1F,103,n,n,n,x,n,n
O=C(N/N=C/c1cccc2ccccc12)c1cc2ccccc2o1,20,n,n,n,n,n,n
CC(=O)Nc1nc(-c2cc([N+](=O)[O-])cs2)cs1,29,x,n,x,n,n,n
C[C@H]1CN([C@@H](C)CO)C(=O)Cc2cc(NC(=O)c3ccncc3)ccc2O[C@@H]1CN(C)S(=O)(=O)c1cn(C)cn1,x,n,n,n,x,x,x
CC(C)CC#Cc1ccc2c(c1)O[C@@H](CN(C)C(=O)c1ccncc1)[C@@H](C)CN([C@@H](C)CO)S2(=O)=O,x,n,n,n,x,x,x
COC(=O)Cc1[nH]n(-c2nc3ccccc3s2)c(=O)c1C(C)=Nc1ccc(Cl)cc1,n,x,n,n,n,n,x
COc1ccc(NC(=O)C2CCN(c3nc(-c4ccc(OC)cc4)no3)CC2)cc1,29,n,n,n,n,n,n
C[C@@H]1CN([C@@H](C)CO)C(=O)c2cc(C#CC3CC3)cnc2O[C@@H]1CN(C)C(=O)Nc1ccc(F)cc1,x,n,n,n,x,x,x
CN(C)CCCNC(=O)C[C@@H]1CC[C@@H](NS(=O)(=O)c2ccc(F)cc2)[C@@H](CO)O1,x,n,n,n,x,x,x
C[C@@H]1CN([C@H](C)CO)C(=O)Cc2cc(NS(=O)(=O)c3cccs3)ccc2O[C@@H]1CN(C)CC1CC1,x,n,n,n,x,x,x
C[C@@H]1CN([C@H](C)CO)C(=O)Cc2cc(NS(C)(=O)=O)ccc2O[C@@H]1CN(C)C(=O)Nc1ccccc1,x,n,n,n,x,x,x
O=C(NCCC1=CCCCC1)c1cc(S(=O)(=O)N2CCOCC2)c(Cl)cc1Cl,19,n,n,n,n,n,n
COc1cccc(-c2nnn(CC(=O)Nc3cc(OC)c(NC(=O)c4ccco4)cc3OC)n2)c1,17.4,n,x,x,n,n,n
COc1ccc(S(=O)(=O)Nc2ccc3c(c2)C(=O)N([C@H](C)CO)C[C@@H](C)[C@H](CN(C)Cc2ccc(C(F)(F)F)cc2)OCCCC[C@@H](C)O3)cc1,x,n,n,n,x,x,x
